Assay outcomes: PubChem, National Center for Advancing Translational Sciences (NCATS)
A selection: hits, their analogues and other compounds. The true share with any hit is near 2.4%.
D2 ag-1: D2 dopamine receptor (human) agonism; HEK293 T-REx D2 cells, calcium flux agonist mode; activation, % at 2 µM; P14416; 340,000 tested, 0.53% active;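 active = activation over 3 SD above normal in the single-dose calcium agonist read, cut at about 30% in these data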; also: 0% is about no effect
Target sequence (P14416 whole entry, looked up): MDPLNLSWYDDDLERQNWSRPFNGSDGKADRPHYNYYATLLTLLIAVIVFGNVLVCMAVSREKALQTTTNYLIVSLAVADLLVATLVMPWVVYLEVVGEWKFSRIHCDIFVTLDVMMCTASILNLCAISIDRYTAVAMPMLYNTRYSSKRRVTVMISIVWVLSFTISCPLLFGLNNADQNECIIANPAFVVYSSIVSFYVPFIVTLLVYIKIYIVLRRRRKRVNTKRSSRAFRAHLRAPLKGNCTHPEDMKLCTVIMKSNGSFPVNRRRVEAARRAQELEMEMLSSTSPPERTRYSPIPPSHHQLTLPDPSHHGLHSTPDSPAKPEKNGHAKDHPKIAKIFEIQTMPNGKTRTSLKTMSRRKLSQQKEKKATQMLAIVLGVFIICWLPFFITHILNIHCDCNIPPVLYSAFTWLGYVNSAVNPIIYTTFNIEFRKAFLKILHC
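HEK293 Trex D2 cells, tetracycline-induced, o/n 30 C 5% CO2; no-wash Ca dye, RT 30–90 min; 10-cycle baseline, 23 nl cpd added, kinetic Ca read 180 s; agonist hits = positive Ca response.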
D2 PAM-1: potentiates the human D2 dopamine receptor allosterically | P14416 | DiscoveRx D2 beta-arrestin cells, luminescence, 90 min; 100% = 57 uM dopamine signal | potentiation, % (test concentration not listed) | 360,000 tested, 0.23% active | AID 624464; in the data active = potentiation above about 50%; inconclusive = mostly about 30% to 49%
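D2 cells co-treated with compound plus 50 nM dopamine (EC20) for 90 min at 37 deg C to detect potentiation. Beta-arrestin recruitment was read as enzyme-fragment luminescence after 1 h at ambient temperature. Full response was set by 57 uM dopamine.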
D2 antagonist: antagonizes the human D2 dopamine receptor | inhibition, % at 10 µM | HEK293 TREx D2 cells, calcium flux, dopamine EC80 | P14416 | 340,000 tested, 2% active; in the data active = inhibition above about 30%; inactive = below that, where a call was filed; also: 0% is about no effect
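Measurement of antagonist activity uses fluorescent calcium dye in inducible HEK293 T-REx D2 cells: 10 s baseline, compound addition with 180 s read, EC80 dopamine addition with a further 180 s read.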
D2 ag-2: agonists of human D2 dopamine receptor (beta-arrestin) | P14416 | DiscoveRx PathHunter D2 beta-arrestin, luminescence, 90 min; 100% = 57 uM dopamine signal | activation, % (test concentration not listed) | 360,000 tested, 0.084% active | AID 624465; in the data active = activation above about 40%; inconclusive = between about 15% and that limit
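Agonist mode: compounds alone added to overnight-plated D2 PathHunter cells for 90 min at 37 C, with 57 uM final dopamine (EC100) defining full response. Beta-arrestin recruitment detected by chemiluminescent reagent, read after 1 h at ambient temperature.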
D2 PAM-2: D2 dopamine receptor (human) potentiation; HEK293 T-REx D2, calcium flux, EC20 dopamine potentiation; potentiation, % at 10 µM; 340,000 tested, 0.34% active;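 active = potentiation over 3 SD above the plate norm, cut at about 30% in these data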; also: 0% is about no effect
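Potentiation of an EC20 dopamine calcium response measured kinetically over 180 s, after a preceding 180 s compound-only read flagging agonists. Cells: inducible Hek293 Trex D2 line, 4000/well, cultured overnight at 30 C before dye loading.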
Numbers without * were called inactive; ? = inconclusive; nt = no result given; ! = not active in a repeat.

SMILES	D2 ag-1	D2 PAM-1	D2 antagonist	D2 ag-2	D2 PAM-2
OCCC1CN(Cc2cccc3nonc23)CCN1C1CCCCC1 (configuration not stated)	-1	-16	38*	-6	-13
Cc1c(C(=O)CN2CCSCC2)c2ccccc2n1C	-2	-23	4	-2	-3
O=C(NCC12CC3CC(CC(C3)C1)C2)c1cc2nc(-c3ccc(F)cc3)cc(C(F)(F)F)n2n1	1	nt	nt	nt	1
CCCCOc1c(Cl)cc(C(=O)N(Cc2ccc(C)o2)C2CCS(=O)(=O)C2)cc1Cl (configuration not stated)	-1	nt	nt	nt	11
O=C(Cc1cccs1)NCc1ccncc1	-1	1	58*	-5	3
CCCc1ccc(OC(C)C(=O)Nc2sc3c(c2C(=O)OC)CCCCC3)cc1 (configuration not stated)	-1	nt	nt	nt	11
C=CCSc1ncc(CO)n1Cc1ccccc1	0	-9	37*	-5	2
COc1cc(C#N)ccc1OC(=O)c1cccc(S(=O)(=O)N2CCN(C)CC2)c1	0	-26	0	-4	3
CCOc1ccc(-c2nc(CSCC(=O)NC3CCN(Cc4ccccc4)CC3)c(C)o2)cc1	nt	-27	nt	-2	nt
Clc1ccc(OCCOCCN2CCCCC2)c(Br)c1	1	6	77*	1	-25
O=C(NC1CCN(Cc2ccc3ccccc3c2)CC1)c1ccccc1	-2	-34	51*	-3	-23
COc1ccc(Oc2c(C)oc3cc(OC(=O)N4CCOCC4)ccc3c2=O)cc1	0	-6	4	0	42*
CC1(C(=O)NC(=S)NNC(=O)c2ccncc2)CCCCC1	10	-28	34*	-14	-3
CCOC(=O)C1CCN(S(=O)(=O)CCNC(=O)c2ccc(F)cc2)CC1	0	5	30*	2	28
COc1ccc(-c2ccc(-c3nnc(Cc4ccc(OC)c(OC)c4)o3)cc2)cc1	0	-2	30*	-2	-8
O=C(c1ccc2nc[nH]c2c1)N1CCc2ccccc2C1	-1	-8	35*	-3	-3
O=C(c1ccc(Cl)cc1)c1ccccc1C(=O)N1CCOCC1	0	-2	0	-1	8
O=C(Nc1ccc(F)cc1)c1ccc2ncsc2c1	0	-3	18	6	-6
CC(C)OCC(O)CN1CCC(Cc2ccccc2)CC1 (configuration not stated)	1	-17	10	0	-22
Cc1ccn2c(NC3CCCC3)c(-c3ccncc3)nc2c1	-1	9	-15	-2	30*
N/C(=N\OC(=O)c1cccc2ccccc12)c1cccc([N+](=O)[O-])c1	0	83*	4	?	-9
COc1ccccc1N1CCN(Cc2ccc(-c3ccccc3[N+](=O)[O-])o2)CC1	-1	-77	86*	-1	-25
COc1ccc(CN2CCN(Cc3c[nH]c4ccccc34)CC2)cc1OC	nt	-28	nt	-3	nt
CCc1cccc(NC(=O)COC(=O)/C=C/c2cccs2)c1	0	-6	31*	-4	-7
CCOCCn1c(CN2CCN(c3ccc(F)cc3)CC2)nc2c1c(=O)n(C)c(=O)n2C	0	-15	-20	-2	3
SMILES	D2 ag-1	D2 PAM-1	D2 antagonist	D2 ag-2	D2 PAM-2
Cc1ccc(NC(=S)c2nc3ccccc3s2)cc1	0	-8	-1	-4	87*
Cc1ccc2c(c1)N(CC(=O)NCCCN1CCN(C)CC1)C(=O)CO2	1	-13	-3	-5	-6
COc1cccc(-c2ccc3c(c2)N(Cc2ccc(F)cc2)C(=O)C(C)S3)c1 (configuration not stated)	nt	-1	nt	-4	nt
COc1ccc(NC(=S)N2CCC(N(C)CC3CCCO3)CC2)cc1 (configuration not stated)	-3	-6	30*	0	13
Cc1cc(N2CCOCC2)nc2ccc(NC(=O)CCC(=O)N3CCN(c4ccccc4)CC3)cc12	2	-4	-9	0	31*
Cc1cccc(-c2noc(-c3ccc(NC4CCCC4)c([N+](=O)[O-])c3)n2)c1	0	nt	nt	nt	4
Cc1ccc(C(=O)Nc2ccc3c(c2)N(C)C(=O)c2ccccc2S3)cc1	1	nt	nt	nt	3
CC(C)OC(=O)c1cccnc1N1CCN(c2ccc(F)cc2)CC1	-2	-10	33*	-3	2
FC(F)(F)c1ccc(C2[C@H]3CN(Cc4ccc(-c5ccccc5)cc4)[C@H](c4ccccc4)C34CC2(c2ccccc2)C4)cc1 (some centres not stated)	0	-1	35*	0	7
CCC(C)(C)NC(=O)c1ccc2c(c1)S(=O)(=O)c1ccccc1C2=O	0	71*	-14	-1	17
Cc1c(C(=O)N2CCCC2)sc(NC(=O)c2ccc(Cl)cc2)c1C#N	0	-9	91*	-1	-24
CCOc1ccc(/C=N/NC(=O)Cc2cccs2)cc1	-1	-5	7	-3	-1
CCOc1nc(NCCC2=CCCCC2)nc(N2CCOCC2)n1	0	0	-15	-3	6
COc1cccc(OC)c1C(=O)NC(=O)Nc1c(C)cccc1C	1	-10	32*	-3	5
COc1ccccc1-c1nc(SCC(=O)c2ccc(Cl)cc2)n[nH]1	1	nt	nt	nt	nt
CCOC(=O)N1CCC(N2CCN(S(=O)(=O)CC)CC2)CC1	0	-12	-4	2	-3
COc1ccc(OC)c(/C=C/C(=O)N(C)CC(=O)Nc2ccc(N3CCOCC3)cc2)c1	1	-27	40*	1	-8
CC1CC(C)CN(CC(O)COC2CC(C)CC(C)(C)C2)C1 (configuration not stated)	nt	-24	nt	-5	nt
Cc1ccc(/C=C/C(=O)NCCCc2ccccc2)cc1	-1	-20	-12	-5	9
O=C(N/N=C/c1cccnc1)C1CCCCC1	0	-6	-19	0	32*
C/C(CC(=O)Nc1ccc2c(c1)OCCO2)=N\NC(=O)C(=O)Nc1ccccc1C	-1	-4	32*	-4	-6
Clc1cccc(-c2nc3ccccn3c2Nc2ccc3c(c2)OCCO3)c1	1	nt	nt	nt	14
CCCCNC(=O)C(CC)Sc1nnc(-c2cccc(F)c2)c(-c2cccc(F)c2)n1 (configuration not stated)	nt	nt	nt	nt	-16
CC(C)Nc1ncnc2c1ncn2[C@H]1CN(Cc2cccs2)C[C@@H](CO)O1	nt	-1	nt	-4	nt
O=C(Nc1ccc(N2CCN(C(=O)c3ccco3)CC2)cc1)c1ccc([N+](=O)[O-])cc1Cl	1	-3	-1	5	-4
O=C(O)c1cc(-c2ccccc2)nc2ccccc12	-1	-4	40*!	-7	0
O=C(CSc1ccccc1)Nc1ccc2c(c1)OCCO2	1	-6	8	-1	-6
Cc1ccc2c(c1)N(C(=O)CCC(=O)NCc1cccc(Br)c1)CC(C)O2 (configuration not stated)	1	-13	-2	-2	-12
